Unmarked numbers belong to inactive results. Inconclusive results are not listed. Entries that show only a call come without a potency. Activity calls are given as the source filed them. Unless noted, calls come from the whole dose curve; as a rule, active = well fitted curve in the direction sought with a large enough effect in the repeat runs; inconclusive = weak or mixed curves; inactive = no such curve, though single readings can be large; an effect the other way counts as inactive or inconclusive.
Experiments:
[1] = target: Androgen receptor (Homo sapiens) (UniProt P10275); assay: qHTS assay to identify small molecule antagonists of the androgen receptor (AR) signaling pathway using the MDA cell line in the presence of 0.5 nM R1881 (AID 1259243); note: nearly all actives have a fitted effect of over 50% in size; note: potency is the fitted concentration of half-maximal effect
Procedure, shortened: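 Luminescence from an AR/GR-responsive MMTV-luciferase construct in MDA-kb2 breast carcinoma cells, read 30 min after ONE-Glo, following 16 hr co-treatment with compounds and 0.5 nM R1881.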

[2] = target: Estrogen receptor (Homo sapiens) (UniProt P03372); assay: qHTS assay to identify small molecule antagonists of the estrogen receptor alpha (ER-alpha) signaling pathway using the BG1 cell line in the presence of 0.1 nM 17-beta-estradiol (AID 1259244); note: nearly all actives have a fitted effect of over 50% in size; note: potency is the fitted concentration of half-maximal effect
Procedure, shortened: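 Luciferase signal from VM7Luc4E2 ERE-reporter cells, co-dosed with test compound and 0.1 nM final 17beta-estradiol for 22 h, read with ONE-Glo.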

[3] = qHTS assay to identify small molecule HDAC inhibitors (AID 1259364); note: potency is the fitted concentration of half-maximal effect;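 note: wild-type HCT-116 cells with endogenous class I/II HDAC activity; nearly all actives have a fitted effect of over 45% in size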; for activity change, negative = inhibition: top concentration of the series differs between compounds
Procedure, shortened: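 HCT-116 wt cells, 1,500/well, overnight attach. Compounds (DMSO) 2 h, 37 °C. HDAC-Glo I/II, 30 min RT. Luminescence.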

[4] = qHTS assay to identify small molecule HDAC inhibitors - cell viability counter screen (AID 1259365); note: nearly all actives have a fitted effect of over 50% in size; note: potency is the fitted concentration of half-maximal effect; for activity change, negative = cytotoxicity: series mostly up to about 92 µM
Procedure, shortened: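 HCT-116 wild-type, overnight attachment; 2hr drug exposure, 37C; CellTiter-Glo luminescent ATP readout after 30min RT.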

[5] = qHTS assay to identify small molecule agonists of the sonic hedgehog signaling (Shh) pathway - cell viability counter screen (AID 1259366); note: nearly all actives have a fitted effect of over 50% in size; note: potency is the fitted concentration of half-maximal effect
Procedure, shortened: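 Compounds in DMSO were pin-transferred onto 3T3 Gli1-Luc cells that had settled 4hr; plates then stood 24hr at 37C and 5% CO2. One hour before the end, CellTiter-Fluor was added and fluorescence recorded.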

[6] = qHTS assay to identify small molecule antagonists of the sonic hedgehog signaling (Shh) pathway - cell viability counter screen (AID 1259367); note: nearly all actives have a fitted effect of over 55% in size; note: potency is the fitted concentration of half-maximal effect
Procedure, shortened: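 CellTiter-Fluor signal in conditioned medium-stimulated 3T3 Gli1-Luc cells, 23 hr compound exposure, 37C.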

[7] = qHTS assay to identify small molecule agonists of the sonic hedgehog signaling (Shh) pathway (AID 1259368; calls by dose curve; note: nearly all actives have a fitted effect of over 15% in size; note: potency is the fitted concentration of half-maximal effect;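 for activity change: NIH/3T3-derived 3T3Gli1-Luc cells carrying a stable Gli1-driven firefly luciferase reporter; series mostly up to about 92 µM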)
Procedure, shortened: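 Following a 24 hr incubation with DMSO-dissolved compounds at 37 C, 5% CO2, Gli1-Luc NIH/3T3-derived cells received luciferase reagent for 30 min at room temperature prior to luminescence measurement.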

[8] = target: Estrogen receptor beta (Homo sapiens) (UniProt Q92731); assay: qHTS assay to identify small molecule agonists of the estrogen receptor beta (ER-beta) signaling pathway (AID 1259377; active = well fitted activation curve with a large enough effect in the signal ratio in the repeat runs, not every such curve was filed as active; the % refers to the signal ratio)
Procedure, shortened: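 qHTS in ER-beta-UAS-bla HEK293T cells: 6 hr settling, then 16 hr compound at 37C, then LiveBLAzer substrate 2 h at RT before fluorescence reading.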

[9] = qHTS assay to identify small molecule antagonists of the sonic hedgehog signaling (Shh) pathway (AID 1259369; calls by dose curve; note: nearly all actives have a fitted effect of over 45% in size; note: potency is the fitted concentration of half-maximal effect)
Procedure, shortened: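 Read-out is luminescence from a firefly luciferase gene controlled by the Gli1 response element, in 3T3Gli1-Luc cells pre-incubated 4hr then exposed to compounds and conditioned medium for 24hr.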

[10] = qHTS assay to identify small molecule phospholipidosis (PLD) inducers (AID 1259344; active = well fitted curve in the direction sought with a large enough effect; an effect the other way counts as inactive or inconclusive; note: potency is the fitted concentration of half-maximal effect)
Procedure, shortened: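 Accumulated phospholipid, stained red by LipidTOX during 24 h compound treatment of HepG2 cells at 37 C, is quantified from images as pit number and intensity, normalised per cell using Hoechst-stained nuclei.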

Chain of Estrogen receptor beta (Homo sapiens) (Q92731 whole entry, looked up): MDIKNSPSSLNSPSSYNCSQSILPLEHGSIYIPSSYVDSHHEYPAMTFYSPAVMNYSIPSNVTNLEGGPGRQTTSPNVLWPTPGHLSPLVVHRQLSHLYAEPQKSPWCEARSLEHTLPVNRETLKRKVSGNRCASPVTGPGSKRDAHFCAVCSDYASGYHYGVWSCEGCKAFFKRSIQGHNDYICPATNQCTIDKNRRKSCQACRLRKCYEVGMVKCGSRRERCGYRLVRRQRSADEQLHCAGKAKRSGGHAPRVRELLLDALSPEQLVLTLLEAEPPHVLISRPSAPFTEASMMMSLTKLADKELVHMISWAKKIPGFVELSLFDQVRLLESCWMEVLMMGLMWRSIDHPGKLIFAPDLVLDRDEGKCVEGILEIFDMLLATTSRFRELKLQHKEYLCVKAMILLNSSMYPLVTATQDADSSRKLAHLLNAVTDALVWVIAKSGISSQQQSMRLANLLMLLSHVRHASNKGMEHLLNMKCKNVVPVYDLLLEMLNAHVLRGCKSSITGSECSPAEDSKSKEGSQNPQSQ
Chain of Androgen receptor (Homo sapiens) (P10275 whole entry, looked up): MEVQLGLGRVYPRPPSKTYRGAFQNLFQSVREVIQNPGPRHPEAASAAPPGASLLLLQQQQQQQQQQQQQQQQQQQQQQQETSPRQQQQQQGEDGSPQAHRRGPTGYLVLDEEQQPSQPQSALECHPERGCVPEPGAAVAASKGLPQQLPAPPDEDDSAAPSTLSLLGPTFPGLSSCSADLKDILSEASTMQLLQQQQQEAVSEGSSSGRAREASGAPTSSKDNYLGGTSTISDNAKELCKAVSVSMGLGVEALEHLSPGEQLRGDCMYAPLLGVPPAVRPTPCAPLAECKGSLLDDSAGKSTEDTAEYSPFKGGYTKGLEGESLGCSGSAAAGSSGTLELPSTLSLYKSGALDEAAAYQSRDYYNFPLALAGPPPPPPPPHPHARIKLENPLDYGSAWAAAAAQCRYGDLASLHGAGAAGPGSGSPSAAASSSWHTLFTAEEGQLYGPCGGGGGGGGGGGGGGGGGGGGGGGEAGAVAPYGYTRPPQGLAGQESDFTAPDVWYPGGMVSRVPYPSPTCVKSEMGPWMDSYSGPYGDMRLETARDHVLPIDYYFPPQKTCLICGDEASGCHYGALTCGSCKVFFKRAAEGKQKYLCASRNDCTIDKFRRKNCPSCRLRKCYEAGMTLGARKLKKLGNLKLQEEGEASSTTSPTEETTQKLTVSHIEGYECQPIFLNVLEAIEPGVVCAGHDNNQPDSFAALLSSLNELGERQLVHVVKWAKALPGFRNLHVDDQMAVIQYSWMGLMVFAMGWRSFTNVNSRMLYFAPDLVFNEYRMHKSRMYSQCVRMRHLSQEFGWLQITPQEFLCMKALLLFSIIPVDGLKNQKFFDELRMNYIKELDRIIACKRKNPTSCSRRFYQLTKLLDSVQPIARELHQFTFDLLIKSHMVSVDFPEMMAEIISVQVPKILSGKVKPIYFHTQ
Chain of Estrogen receptor (Homo sapiens) (P03372 whole entry, looked up): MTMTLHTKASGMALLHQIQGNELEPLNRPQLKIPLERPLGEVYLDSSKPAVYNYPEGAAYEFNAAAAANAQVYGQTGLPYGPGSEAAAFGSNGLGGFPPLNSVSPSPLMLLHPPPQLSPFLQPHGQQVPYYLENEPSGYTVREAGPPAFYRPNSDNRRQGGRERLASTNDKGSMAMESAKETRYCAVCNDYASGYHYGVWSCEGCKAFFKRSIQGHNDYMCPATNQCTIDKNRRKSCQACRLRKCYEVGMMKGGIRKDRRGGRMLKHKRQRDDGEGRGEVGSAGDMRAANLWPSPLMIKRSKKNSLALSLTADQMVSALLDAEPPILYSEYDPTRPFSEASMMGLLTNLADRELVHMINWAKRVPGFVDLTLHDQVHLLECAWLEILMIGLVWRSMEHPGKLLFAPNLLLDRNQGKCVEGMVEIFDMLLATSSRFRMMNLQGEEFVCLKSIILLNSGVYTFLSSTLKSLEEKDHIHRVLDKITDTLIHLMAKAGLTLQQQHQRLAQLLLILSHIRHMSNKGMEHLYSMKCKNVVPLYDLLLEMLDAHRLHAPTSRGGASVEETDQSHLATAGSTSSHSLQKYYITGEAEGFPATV

C=CC(C)(CCC=C(C)C)OC(=O)/C=C/c1ccccc1 (stereo not given)
Potency [1]: inactive
Potency [2]: inactive
Potency [3]: inactive
Potency [4]: inactive
Potency [5]: inactive
Potency [6]: inactive
Potency [7]: inactive
Potency [8]: inactive

C=CC(=O)OCCN(CC)CC
Potency [1]: inactive
Potency [2]: inactive
Potency [3]: inactive
Potency [4]: inactive
Potency [5]: inactive
Potency [6]: inactive
Potency [7]: inactive
Potency [9]: inactive
Potency [8]: inactive

C=C/C=C/C=C/CCCCC
activity, negative = inhibition [1]: 3% [at 19 µM]
activity change, negative = inhibition [2]: -0.135% [at 19 µM]
activity change, negative = inhibition [3]: -2.93% [at 19 µM]
activity change, negative = cytotoxicity [4]: -0.499% [at 19 µM]
viability change, negative = cytotoxic [5]: -4.32% [at 19 µM]
viability change, negative = cytotoxic [6]: -2.58% [at 19 µM]
activity change [7]: -0.134% [at 18.9 µM, active compounds read high]
activity change, negative = inhibition [9]: -23.5% [at 19 µM]
activation [8]: -0.263% [at 19 µM]

CCOC(OCC)C(=O)c1ccccc1
Potency [1]: inactive
Potency [2]: inactive
Potency [3]: inactive
Potency [4]: inactive
Potency [5]: inactive
Potency [6]: inactive
Potency [7]: inactive
Potency [9]: inactive
Potency [8]: inactive

CCc1c(Br)c(Br)c(Br)c(Br)c1Br
Potency [1]: inactive
Potency [2]: inactive
Potency [3]: inactive
Potency [4]: inactive
Potency [5]: inactive
Potency [6]: inactive
Potency [7]: inactive
Potency [9]: inactive
Potency [8]: inactive

CCOCOCC
Potency [1]: inactive
Potency [2]: inactive
Potency [3]: inactive
Potency [4]: inactive
Potency [5]: inactive
Potency [6]: inactive
Potency [7]: inactive
Potency [9]: inactive
Potency [8]: inactive

c1ccc2c(c1)CCC2
Potency [1]: inactive
Potency [2]: inactive
Potency [3]: inactive
Potency [4]: inactive
Potency [5]: inactive
Potency [6]: inactive
Potency [7]: inactive
Potency [9]: inactive
Potency [8]: inactive

NC(=O)c1nc(-c2cccc(-c3cc(F)ccc3OCC(F)(F)C(F)(F)F)c2)n[nH]1
Potency [1]: 54.5 µM (active)
Potency [2]: 54.5 µM (active)
Potency [3]: inactive
Potency [4]: inactive
Potency [6]: inactive
Potency [7]: inactive
Potency [9]: 3.06 µM (active)

Cc1cnccn1
Potency [1]: inactive
Potency [2]: inactive
Potency [3]: inactive
Potency [4]: inactive
Potency [5]: inactive
Potency [6]: inactive
Potency [7]: inactive
Potency [9]: inactive
Potency [8]: inactive

CCC(C)(C)c1cc(O)c(C(C)(C)CC)cc1O
Potency [1]: 17.2 µM (active)
Potency [2]: 68.6 µM (active)
Potency [3]: inactive
Potency [4]: inactive
Potency [5]: inactive
Potency [6]: inactive
Potency [7]: inactive
Potency [9]: 6.86 µM (active)
Potency [8]: inactive

C=CC/C=C/C/C=C/C/C=C/C
Potency [1]: inactive
Potency [2]: inactive
Potency [3]: inactive
Potency [4]: inactive
Potency [5]: inactive
Potency [7]: inactive
Potency [9]: inactive
Potency [8]: inactive

CC1CCCCC1
Potency [1]: inactive
Potency [2]: inactive
Potency [3]: inactive
Potency [4]: inactive
Potency [5]: inactive
Potency [6]: inactive
Potency [7]: inactive
Potency [9]: inactive
Potency [8]: inactive

CC(C)(C)c1n[nH]c(=O)n(N)c1=O
Potency [1]: inactive
Potency [2]: inactive
Potency [3]: inactive
Potency [4]: inactive
Potency [5]: inactive
Potency [6]: inactive
Potency [7]: inactive
Potency [9]: inactive
Potency [8]: inactive

CC1CNCC(C)O1 (stereo not given)
Potency [1]: inactive
Potency [2]: inactive
Potency [3]: inactive
Potency [4]: inactive
Potency [5]: inactive
Potency [6]: inactive
Potency [7]: inactive
Potency [9]: inactive
Potency [8]: inactive

C[Si](C)O[Si](C)C
Potency [1]: inactive
Potency [2]: inactive
Potency [3]: inactive
Potency [4]: inactive
Potency [5]: inactive
Potency [7]: inactive
Potency [9]: inactive
Potency [8]: inactive

CCOB(OCC)OCC
Potency [1]: inactive
Potency [2]: inactive
Potency [3]: inactive
Potency [4]: inactive
Potency [5]: inactive
Potency [6]: inactive
Potency [7]: inactive
Potency [9]: inactive
Potency [8]: inactive

c1ccc(Sc2ccccc2)cc1
Potency [1]: inactive
Potency [2]: inactive
Potency [3]: inactive
Potency [4]: inactive
Potency [5]: inactive
Potency [7]: inactive
Potency [9]: 27.3 µM (active)

Cc1cccc(C)n1
Potency [1]: inactive
Potency [2]: inactive
Potency [3]: inactive
Potency [4]: inactive
Potency [5]: inactive
Potency [6]: inactive
Potency [7]: inactive
Potency [9]: inactive
Potency [8]: inactive

O=C(O)c1cccc(Cl)n1
Potency [1]: inactive
Potency [2]: inactive
Potency [3]: inactive
Potency [4]: inactive
Potency [5]: inactive
Potency [7]: inactive
Potency [9]: 30.6 µM (active)

C=C(C)CCCC
Potency [1]: inactive
Potency [2]: inactive
Potency [3]: inactive
Potency [4]: inactive
Potency [5]: inactive
Potency [6]: inactive
Potency [7]: inactive
Potency [8]: inactive

COc1cc(C(C)C)c2c(c1)S(=O)(=O)N(COc1cc(=O)n3cccc(OCCN4CCCCC4)c3n1)C2=O
activity, negative = inhibition [1]: -16.6% [at 19 µM]
activity change, negative = inhibition [2]: -10.3% [at 19 µM]
activity change, negative = inhibition [3]: -2.47% [at 19 µM]
activity change, negative = cytotoxicity [4]: -0.608% [at 19 µM]
viability change, negative = cytotoxic [5]: -0.671% [at 19 µM]
activity change [7]: 1.72% [at 18.9 µM, active compounds read high]

CCN=C1C=CC(=C(c2ccc(N(CC)CC)cc2)c2ccc(N(CC)CC)cc2)c2ccccc21
Potency [1]: 0.608 µM (active)
Potency [2]: 0.682 µM (active)
Potency [3]: 27.1 µM (active)
Potency [4]: 34.2 µM (active)
Potency [5]: 21.6 µM (active)
Potency [6]: 24.2 µM (active)
Potency [7]: inactive
Potency [9]: 0.0963 µM (active)
Potency [8]: inactive

COc1cc(C=C2CCC/C(=C\c3ccc(O)c(OC)c3)C2=O)ccc1O
Potency [1]: 9.44 µM (active)
Potency [10]: inactive
Potency [3]: inactive
Potency [4]: inactive
Potency [6]: 23.7 µM (active)
Potency [7]: 26.6 µM (active)

C[C@H]1O[C@@H](O[C@H]2[C@@H](O)C[C@H](O[C@H]3[C@@H](O)C[C@H](O[C@H]4CC[C@@]5(C)[C@H](CC[C@@H]6[C@@H]5C[C@@H](O)[C@]5(C)[C@@H](C7=CC(=O)OC7)CC[C@]65O)C4)O[C@@H]3C)O[C@@H]2C)C[C@H](O)[C@@H]1O
Potency [1]: inactive
Potency [10]: 11.2 µM (active)
Potency [3]: inactive
Potency [4]: inactive
Potency [5]: inactive
Potency [6]: inactive
Potency [7]: inactive

c1cc(OCC2CO2)cc(OCC2CO2)c1 (stereo not given)
Potency [1]: 48.2 µM (active)
Potency [2]: 48.2 µM (active)
Potency [4]: inactive
Potency [5]: 21.5 µM (active)
Potency [6]: 60.6 µM (active)
Potency [7]: inactive
Potency [9]: 19.2 µM (active)

— PubChem BioAssay (Tox21)
